Assay results reported in PubChem BioAssay.
Records with an inconclusive call do not appear. Active and inactive are the calls of the source.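 Rule for the calls, unless noted: active = viability at or below 30% in both replicate assays; inconclusive = viability at or below 30% in just one of the two assays; inactive = the rest.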

Legend:
[1] = reducers of endogenous Her2 protein level, primary screen, SKBR3 breast tumor cells, AlphaScreen, ATP viability (AID 461;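 active = Her2 level under about 52% in both replicate screens, with viability over 70% of control, limit read from the data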;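 for Her2 level: lower value means less Her2 protein in the cells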;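 for viability: percent of carrier control wells set as 100% viability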); settings: 18-24 h, measured here: SKBR3 viability, ATP luminescence, at 10 µM
[2] = target: Receptor tyrosine-protein kinase erbB-2 (Homo sapiens) (UniProt P04626); test: as above; settings: 18-24 h, at 10 µM, stronger effect = lower value
Receptor tyrosine-protein kinase erbB-2 (Homo sapiens), sequence (P04626 whole entry, looked up): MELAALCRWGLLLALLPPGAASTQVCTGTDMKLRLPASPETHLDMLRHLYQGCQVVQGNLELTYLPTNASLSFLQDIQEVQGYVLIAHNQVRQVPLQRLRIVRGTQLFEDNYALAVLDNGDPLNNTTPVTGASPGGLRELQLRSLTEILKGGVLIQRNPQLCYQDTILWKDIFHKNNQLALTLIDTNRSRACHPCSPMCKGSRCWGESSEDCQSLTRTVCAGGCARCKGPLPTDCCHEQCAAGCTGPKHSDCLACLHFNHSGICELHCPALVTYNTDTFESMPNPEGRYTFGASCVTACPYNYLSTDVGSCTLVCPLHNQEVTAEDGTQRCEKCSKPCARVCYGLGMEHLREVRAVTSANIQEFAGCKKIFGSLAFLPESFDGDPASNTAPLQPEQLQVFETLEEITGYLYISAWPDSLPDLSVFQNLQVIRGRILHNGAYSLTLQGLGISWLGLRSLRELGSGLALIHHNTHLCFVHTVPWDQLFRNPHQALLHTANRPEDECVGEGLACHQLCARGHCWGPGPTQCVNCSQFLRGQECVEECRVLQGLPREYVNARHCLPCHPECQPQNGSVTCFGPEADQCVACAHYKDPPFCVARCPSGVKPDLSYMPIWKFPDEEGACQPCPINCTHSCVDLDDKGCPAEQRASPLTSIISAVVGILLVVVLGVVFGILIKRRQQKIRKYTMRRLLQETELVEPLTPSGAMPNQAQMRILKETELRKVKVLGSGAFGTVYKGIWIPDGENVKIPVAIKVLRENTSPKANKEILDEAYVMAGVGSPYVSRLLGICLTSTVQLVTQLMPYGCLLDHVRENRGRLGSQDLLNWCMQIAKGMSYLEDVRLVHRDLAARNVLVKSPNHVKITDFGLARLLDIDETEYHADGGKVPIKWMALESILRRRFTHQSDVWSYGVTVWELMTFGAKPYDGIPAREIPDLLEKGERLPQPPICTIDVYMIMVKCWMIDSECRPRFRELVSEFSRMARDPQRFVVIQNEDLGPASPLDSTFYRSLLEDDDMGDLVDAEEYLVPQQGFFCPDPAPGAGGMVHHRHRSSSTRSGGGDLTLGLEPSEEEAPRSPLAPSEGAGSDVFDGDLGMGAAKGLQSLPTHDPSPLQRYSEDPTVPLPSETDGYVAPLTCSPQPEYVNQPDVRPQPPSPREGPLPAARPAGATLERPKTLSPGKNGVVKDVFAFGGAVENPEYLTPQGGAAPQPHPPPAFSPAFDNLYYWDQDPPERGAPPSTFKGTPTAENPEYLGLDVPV

[3] = SK-BR-3 cell growth inhibitors, pilot screen, 24 h, human (AID 572;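 active = viability at or below 10% of carrier control in both of two separate runs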;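 note: compound exposure lasted between 18 and 24 h rather than exactly 24 h; 100% = carrier-treated control wells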); settings: SK-BR-3 viability, CellTiter-Glo luminescence, at 10 µM, stronger effect = lower value
[4] = HUVEC growth inhibition – cell-based, human, primary screen (AID 575); settings: HUVEC proliferation, CellTiter-Glo luminescence, 72 h; at 10 µM; stronger effect = lower value;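 note: 100% = median of untreated cell wells with 0.1% DMSO on each plate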
[5] = growth inhibitors of H69AR lung tumor, primary screen, human, duplicate replicates (AID 580;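 active = viability at or under a set limit in both replicates, limit being median viability minus 3 SD, cut at about 48% in these data, passing the limit was not always enough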;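 note: 100% = mean luminescence of untreated wells and 0% = no signal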); settings: H69AR lung tumor cells viability, ATP luminescence, 72 h; at 10 µM; stronger effect = lower value
[6] = reversal of MRP1-mediated doxorubicin resistance, pilot screen, H69AR cells, doxorubicin co-treatment (AID 601;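 active = viability loss from added drug above about 55%, and viability with drug at most 40%, in both replicates, limit read from the data, passing the limit was not always enough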); settings: CellTiter-Glo, 72 h, at 10 µM; for differential viability (reversal): stronger effect = higher value
[7] = 384-well plate pilot, post-Golgi transport modulator project, inhibition of yeast transport mutant growth (AID 636; in the data active = inhibition above about 31%); settings: absorbance 615 nm, about 18 h, stronger effect = higher value
[8] = growth suppression of yeast trafficking mutant, preliminary HTS, modulators of trafficking downstream of Golgi apparatus project, 1536-format plate, OD 615 nm (AID 637; in the data active = inhibition above about 30%); settings: yeast transport mutant growth, absorbance 615 nm, 18 h; stronger effect = higher value
[9] = OD615 S. cerevisiae growth inhibition, permissive medium, pilot counter-assay, permissive growth control for S. cerevisiae lifespan shortening project (AID 705;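 active = growth inhibition above 25% in both replicates, a cutoff set 3 SD above the mean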); settings: OD615, 24 h, at 10 µM, stronger effect = higher value
[10] = Restrictive medium S. cerevisiae growth inhibition, OD615, pilot screen of yeast lifespan reduction project, restrictive growth control (AID 706;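 active = growth inhibition above a set limit, 3 SD over mean compound inhibition, in both replicates, cut at about 43% in these data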;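 note: modified DeaD lifespan yeast strain shifted to restrictive glucose medium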); settings: OD615, 48 h, at 10 µM, stronger effect = higher value
[11] = viability gain of MRP-1-high H69AR cells under doxorubicin, pilot screen, MRP-1 activator project, CellTiter-Glo, duplicate (AID 807;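 active = viability increase at or above a cutoff of the median across tested compounds plus 3 SD, cut at about 8.5% in these data, passing the limit was not always enough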;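 note: compound pretreatment 18-22 h then 72 h combined with doxorubicin; 0% = doxorubicin alone and 100% = vehicle without doxorubicin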); settings: H69AR viability with doxorubicin, CellTiter-Glo luminescence; at 10 µM; stronger effect = higher value
[12] = growth suppression of beta-catenin knockout HCT116, pilot screen, human colon tumor cells (AID 823;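 active = cell viability at or below a set limit in both duplicate runs, the limit being the all-compound median minus 4 SD, cut at about 23% in these data, passing the limit was not always enough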;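 note: 0% = wells killed by 20 µM Hyamine and 100% = untreated DMSO cell wells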); settings: CellTiter-Glo, 60 h, at 10 µM, stronger effect = lower value
[13] = inhibitors of the yeast RAM network, pilot screen, dse1pr::URA3 reporter, 5-FOA selection (AID 869;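 active = inhibition over a set limit, the all-compound mean plus 3 SD, in both replicate runs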;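 note: 0% = DMSO wells with no growth and 100% = 10 µM 1-NA-PP1 with full growth; RAM network block rescues cells from 5-FOA so hits raise OD615 growth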); settings: S. cerevisiae dse1pr::URA3 5-FOA growth, OD615, 2 d; at 10 µM; stronger effect = higher value; strain carries analog-sensitive mutant Cbk1 kinase
[14] = RAM signaling pathway blockade in yeast – S. cerevisiae, Pdr1DBD-CYC8 efflux-inhibited sensitized strain, primary screen (AID 1298;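 active = RAM network inhibition above 8.4% in each of two replicates, 3 SD over the compound average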;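 note: 0% = DMSO untreated cells without growth and 100% = 10 µM 1-NA-PP1 full growth; higher means more yeast growth rescued from 5-FOA killing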); settings: S. cerevisiae cbk1-as DSE1-URA3 strain, 5-FOA growth OD615, 2 d; at 50 µM; stronger effect = higher value
[15] = growth suppression of PTEN-deleted HCT116, pilot screen, cell-based, HCT116 clonal line, CellTiter-Glo (AID 824;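 active = viability at or below 27.92% in each of two runs, the all-compound median minus 4 SD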;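 note: 0% = 20 µM Hyamine control and 100% = vehicle cell control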); settings: 60 h, at 10 µM, stronger effect = lower value
[16] = H69AR cells + 2 uM doxorubicin, measured here: viability with 2 uM doxorubicin, stronger effect = lower value
[17] = H69AR cells, compound alone cytotoxicity

CCCc1nnc2n1N=C(c1ccc(-c3cc(Cl)ccc3Cl)o1)CS2
108%: viability [1]
inactive: Her2 level [2] 94% | viability [3] 108% | viability [4] 97.1% | viability [5] 89.2% | differential viability (reversal) ([6]; H69AR cells + 2 uM doxorubicin) 1.35% | inhibition [7] -1.82% | inhibition [8] 0% | growth inhibition [9] -18.6% | growth inhibition [10] 4.29% | viability increase [11] -2.95% | viability [12] 97.8% | inhibition [13] 1.36% | RAM network inhibition [14] 1.93%
87.8%: viability [6, 16]
89.2%: viability [6, 17]

Cc1cc(C)c(C(=O)Nc2ccc(S(=O)(=O)Nc3onc(C)c3C)cc2)c(C)c1
inactive: Her2 level [2] 100% | viability [3] 110% | viability [4] 79.5% | viability [5] 93.4% | differential viability (reversal) ([6]; H69AR cells + 2 uM doxorubicin) 6.5% | inhibition [7] -6.27% | inhibition [8] -1.48% | growth inhibition [9] -15% | growth inhibition [10] -9.75% | viability increase [11] 2.97% | viability [12] 93.3% | viability [15] 95.3% | inhibition [13] 2.68% | RAM network inhibition [14] 10.4%
110%: viability [1]
93.4%: viability [6, 17]
86.9%: viability [6, 16]

CC(C)C(NC(=O)c1ccc(S(=O)(=O)N2CCOCC2)cc1)c1nc2ccccc2[nH]1 (centres undefined)
82.2%: viability [6, 17]
104%: viability [1]
inactive: Her2 level [2] 94.5% | viability [3] 104% | viability [4] 72.5% | viability [5] 82.2% | differential viability (reversal) ([6]; H69AR cells + 2 uM doxorubicin) -2.94% | inhibition [7] 1.95% | inhibition [8] -2.95% | growth inhibition [9] -13.7% | growth inhibition [10] -12.6% | viability increase [11] -5.63% | viability [12] 100% | inhibition [13] 2.71% | RAM network inhibition [14] 6.44%
85.2%: viability [6, 16]

CCOC(=O)N1CCC(NC(=O)c2ccc3c(c2)N(CC)CCS3)CC1
74.2%: viability [6, 17]
inactive: Her2 level [2] 91.5% | viability [3] 94.5% | viability [4] 100% | viability [5] 74.2% | differential viability (reversal) ([6]; H69AR cells + 2 uM doxorubicin) -5.34% | inhibition [7] -6.93% | inhibition [8] -0.33% | growth inhibition [9] -10.9% | growth inhibition [10] -0.105% | viability increase [11] -3.08% | viability [12] 98.2% | viability [15] 97% | inhibition [13] 3.51% | RAM network inhibition [14] 2.26%
79.6%: viability [6, 16]
94.5%: viability [1]

Cc1noc(/C=C/N(C)C)c1S(=O)(=O)N1CCCC(C(=O)NCCC2=CCCCC2)C1 (centres undefined)
104%: viability [6, 17]
inactive: Her2 level [2] 79% | viability [3] 94.5% | viability [4] 79.7% | viability [5] 104% | differential viability (reversal) ([6]; H69AR cells + 2 uM doxorubicin) 15.8% | inhibition [7] -1.87% | inhibition [8] -1.31% | growth inhibition [9] -0.38% | growth inhibition [10] -11.2% | viability increase [11] 2.75% | viability [12] 92.1% | viability [15] 72.8% | inhibition [13] 1.23% | RAM network inhibition [14] 6.39%
94.5%: viability [1]
88.7%: viability [6, 16]

CCCSc1nc2c(cnn2-c2ccc(C)cc2)c(=O)[nH]1
19.1%: viability [6, 17]
22.6%: viability [6, 16]
93%: viability [1]
inactive: Her2 level [2] 99% | viability [3] 93% | differential viability (reversal) ([6]; H69AR cells + 2 uM doxorubicin) -3.51% | inhibition [7] -2% | inhibition [8] -2.62% | growth inhibition [9] -8.62% | growth inhibition [10] 6.35% | viability increase [11] -8.01% | viability [12] 40.5% | inhibition [13] 3.78% | RAM network inhibition [14] 4.52%
active: viability [4] 7.04% | viability [5] 19.1%

CCN1CCN(c2nc3c(c(=O)[nH]c(=O)n3C)n2CCSc2nc3ccccc3s2)CC1
88.6%: viability [6, 17]
95.5%: viability [1]
inactive: Her2 level [2] 95% | viability [3] 95.5% | viability [4] 115% | viability [5] 88.6% | differential viability (reversal) ([6]; H69AR cells + 2 uM doxorubicin) -8.44% | inhibition [7] -1.73% | inhibition [8] 4% | growth inhibition [9] 1.81% | growth inhibition [10] -6% | viability increase [11] -1.2% | viability [12] 96.9% | viability [15] 91.4% | inhibition [13] 0.9% | RAM network inhibition [14] -0.84%
97.1%: viability [6, 16]

O=C(Nc1nncs1)c1ccccc1NS(=O)(=O)c1cccs1
93.8%: viability [6, 16]
90.2%: viability [6, 17]
99%: viability [1]
inactive: Her2 level [2] 110% | viability [3] 99% | viability [4] 95.3% | viability [5] 90.2% | differential viability (reversal) ([6]; H69AR cells + 2 uM doxorubicin) -3.62% | inhibition [7] -4.86% | inhibition [8] -11.2% | growth inhibition [9] -20.1% | growth inhibition [10] -10.1% | viability increase [11] -1.16% | viability [12] 102% | inhibition [13] 2.67% | RAM network inhibition [14] 4.37%

CC(=O)NC(CCS(C)(=O)=O)C(=O)Nc1cccc2ccccc12 (centres undefined)
97.7%: viability [6, 16]
inactive: Her2 level [2] 102% | viability [3] 108% | viability [4] 94% | viability [5] 87.5% | differential viability (reversal) ([6]; H69AR cells + 2 uM doxorubicin) -10.2% | inhibition [7] -1.87% | inhibition [8] -5.5% | growth inhibition [9] -12.6% | growth inhibition [10] -14.3% | viability increase [11] -2.44% | viability [12] 103% | viability [15] 88.3% | inhibition [13] 1.77% | RAM network inhibition [14] 8.64%
87.5%: viability [6, 17]
108%: viability [1]
